# Source: PMC7862700, “An all-to-all approach to the identification of sequence-specific readers for epigenetic DNA modifications on cytosine”
# How the values were obtained:
# Experiment in all cases: DAPPL (digital affinity profiling via proximity ligation, sequencing); 10 mM Tris-HCl pH 7.5, 50 mM NaCl, 1 mM DTT, 4% glycerol, room temperature, 30 min; GST-TFs on glutathione beads, 16-mer random dsDNA library, 0.1% formaldehyde crosslink after washing; high values mean tight binding
# FEV = molecular target: T1, FEV (Homo sapiens, UniProt Q99581 1-238); settings: protein: recombinant; tags: N-terminal GST; dsDNA, one strand shown
# T1 sequence: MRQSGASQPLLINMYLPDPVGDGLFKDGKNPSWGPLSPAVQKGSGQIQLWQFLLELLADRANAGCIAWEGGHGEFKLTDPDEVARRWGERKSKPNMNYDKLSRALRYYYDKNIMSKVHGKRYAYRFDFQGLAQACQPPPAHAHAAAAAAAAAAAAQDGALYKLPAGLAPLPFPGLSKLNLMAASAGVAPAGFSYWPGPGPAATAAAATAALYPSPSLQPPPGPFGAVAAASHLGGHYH
# How it was run: (§1)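 Human transcription factors were made in yeast as GST fusions, captured on glutathione beads and barcoded with DNA. With a tag-only sample included, the pool was incubated with 200 nmole of a random double-stranded 16-mer DNA library in Tris/NaCl/DTT/glycerol buffer at room temperature for 30 min, then crosslinked with 0.1% formaldehyde after washing, ligated by proximity, amplified and sequenced. For binding signal, each hexamer's read frequency for a factor is divided by its frequency for the tag-only sample.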
# ETV5 = ETV5 (Homo sapiens, UniProt P41161 1-510); settings: protein: recombinant; tags: N-terminal GST; dsDNA, one strand shown
# Chain of ETV5 (P41161 whole entry): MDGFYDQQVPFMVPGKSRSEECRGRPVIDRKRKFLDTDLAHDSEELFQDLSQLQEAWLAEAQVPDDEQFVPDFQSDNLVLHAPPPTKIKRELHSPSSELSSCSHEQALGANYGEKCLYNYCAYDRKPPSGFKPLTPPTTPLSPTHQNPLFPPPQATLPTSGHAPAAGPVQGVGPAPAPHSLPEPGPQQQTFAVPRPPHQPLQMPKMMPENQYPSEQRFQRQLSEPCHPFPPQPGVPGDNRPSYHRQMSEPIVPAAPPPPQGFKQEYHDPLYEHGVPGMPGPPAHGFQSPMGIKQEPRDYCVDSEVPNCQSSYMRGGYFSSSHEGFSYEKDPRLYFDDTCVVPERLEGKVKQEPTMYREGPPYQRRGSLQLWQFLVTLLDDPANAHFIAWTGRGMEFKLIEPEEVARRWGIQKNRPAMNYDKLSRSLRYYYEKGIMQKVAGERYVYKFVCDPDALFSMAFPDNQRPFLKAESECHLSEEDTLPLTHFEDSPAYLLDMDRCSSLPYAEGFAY
# How it was run: as §1
# HSF1 = HSF1 (Homo sapiens, UniProt Q00613 1-529); settings: protein: recombinant; tags: N-terminal GST; chain copies: 3; dsDNA, one strand shown
# Chain of HSF1 (Q00613 whole entry): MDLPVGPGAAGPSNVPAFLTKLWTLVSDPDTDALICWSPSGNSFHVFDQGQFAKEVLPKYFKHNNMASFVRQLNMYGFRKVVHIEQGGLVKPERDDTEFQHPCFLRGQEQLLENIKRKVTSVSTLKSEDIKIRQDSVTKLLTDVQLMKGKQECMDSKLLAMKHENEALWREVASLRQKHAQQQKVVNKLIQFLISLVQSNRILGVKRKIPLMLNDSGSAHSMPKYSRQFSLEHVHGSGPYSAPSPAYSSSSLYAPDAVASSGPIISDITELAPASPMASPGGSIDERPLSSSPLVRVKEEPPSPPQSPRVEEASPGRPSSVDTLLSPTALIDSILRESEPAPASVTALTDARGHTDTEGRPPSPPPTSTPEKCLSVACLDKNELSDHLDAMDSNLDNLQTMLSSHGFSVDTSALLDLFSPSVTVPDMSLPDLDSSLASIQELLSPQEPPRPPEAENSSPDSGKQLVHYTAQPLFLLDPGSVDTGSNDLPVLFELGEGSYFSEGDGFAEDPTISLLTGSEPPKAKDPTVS
# How it was run: as §1
# SPIC = molecular target: T2, SPIC (Homo sapiens, UniProt Q8N5J4 1-248); settings: protein: recombinant; tags: N-terminal GST; dsDNA, one strand shown
# T2 sequence: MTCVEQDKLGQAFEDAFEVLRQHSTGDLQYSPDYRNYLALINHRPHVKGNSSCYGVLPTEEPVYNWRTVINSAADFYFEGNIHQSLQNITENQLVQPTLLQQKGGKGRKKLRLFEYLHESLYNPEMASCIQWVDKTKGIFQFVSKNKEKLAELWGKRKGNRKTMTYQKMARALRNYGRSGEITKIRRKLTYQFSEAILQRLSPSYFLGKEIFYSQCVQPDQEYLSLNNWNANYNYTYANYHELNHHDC
# How it was run: as §1
# ELF4 = ELF4 (Homo sapiens, UniProt Q99607 1-663); settings: protein: recombinant; tags: N-terminal GST; dsDNA, one strand shown
# Chain of ELF4 (Q99607 whole entry): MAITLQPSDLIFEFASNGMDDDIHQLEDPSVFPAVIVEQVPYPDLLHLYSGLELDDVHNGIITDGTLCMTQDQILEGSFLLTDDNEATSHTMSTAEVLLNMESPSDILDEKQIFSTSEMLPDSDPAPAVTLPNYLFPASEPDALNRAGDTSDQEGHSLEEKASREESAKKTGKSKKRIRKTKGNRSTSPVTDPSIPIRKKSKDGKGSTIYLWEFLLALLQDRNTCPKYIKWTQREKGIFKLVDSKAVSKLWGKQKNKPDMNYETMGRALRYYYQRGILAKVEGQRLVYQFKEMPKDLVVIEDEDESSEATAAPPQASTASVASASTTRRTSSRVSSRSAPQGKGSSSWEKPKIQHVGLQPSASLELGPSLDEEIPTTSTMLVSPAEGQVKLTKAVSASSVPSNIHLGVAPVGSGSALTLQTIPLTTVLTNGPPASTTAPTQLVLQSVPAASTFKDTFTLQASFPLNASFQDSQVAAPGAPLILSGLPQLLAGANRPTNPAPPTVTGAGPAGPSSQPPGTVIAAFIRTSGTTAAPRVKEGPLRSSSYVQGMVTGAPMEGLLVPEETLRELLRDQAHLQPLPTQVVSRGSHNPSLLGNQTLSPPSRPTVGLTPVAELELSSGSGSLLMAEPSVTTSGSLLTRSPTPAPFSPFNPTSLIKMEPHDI
# How it was run: as §1
# ELK4 = molecular target: T3, ELK4 (Homo sapiens, UniProt P28324-2 1-405); settings: protein: recombinant; tags: N-terminal GST; dsDNA, one strand shown
# T3 sequence: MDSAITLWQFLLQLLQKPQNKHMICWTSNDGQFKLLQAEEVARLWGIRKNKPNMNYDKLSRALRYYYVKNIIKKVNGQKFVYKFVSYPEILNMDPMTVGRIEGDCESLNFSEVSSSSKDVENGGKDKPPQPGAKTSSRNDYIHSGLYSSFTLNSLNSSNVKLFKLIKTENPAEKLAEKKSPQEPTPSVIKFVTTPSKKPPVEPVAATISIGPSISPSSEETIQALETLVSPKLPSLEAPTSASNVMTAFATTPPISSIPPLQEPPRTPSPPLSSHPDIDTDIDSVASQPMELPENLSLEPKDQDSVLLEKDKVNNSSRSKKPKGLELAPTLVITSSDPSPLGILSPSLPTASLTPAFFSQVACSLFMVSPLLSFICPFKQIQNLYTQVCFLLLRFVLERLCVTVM
# How it was run: as §1
# ETV2 = molecular target: T4, ETV2 (Homo sapiens, UniProt O00321 1-342); settings: protein: recombinant; tags: N-terminal GST; dsDNA, one strand shown
# T4 sequence: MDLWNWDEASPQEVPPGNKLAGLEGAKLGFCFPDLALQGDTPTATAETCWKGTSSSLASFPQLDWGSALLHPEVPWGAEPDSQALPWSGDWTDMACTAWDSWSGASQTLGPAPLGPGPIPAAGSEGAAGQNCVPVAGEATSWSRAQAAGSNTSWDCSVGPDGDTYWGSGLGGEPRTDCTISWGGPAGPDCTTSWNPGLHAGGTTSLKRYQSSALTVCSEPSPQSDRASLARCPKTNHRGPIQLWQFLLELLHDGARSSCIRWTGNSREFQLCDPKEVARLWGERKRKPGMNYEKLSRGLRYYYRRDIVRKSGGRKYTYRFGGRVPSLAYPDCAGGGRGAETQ
# How it was run: as §1
# ELF3 = molecular target: T5, ELF3 (Homo sapiens, UniProt P78545 1-371); settings: protein: recombinant; tags: N-terminal GST; dsDNA, one strand shown
# T5 sequence: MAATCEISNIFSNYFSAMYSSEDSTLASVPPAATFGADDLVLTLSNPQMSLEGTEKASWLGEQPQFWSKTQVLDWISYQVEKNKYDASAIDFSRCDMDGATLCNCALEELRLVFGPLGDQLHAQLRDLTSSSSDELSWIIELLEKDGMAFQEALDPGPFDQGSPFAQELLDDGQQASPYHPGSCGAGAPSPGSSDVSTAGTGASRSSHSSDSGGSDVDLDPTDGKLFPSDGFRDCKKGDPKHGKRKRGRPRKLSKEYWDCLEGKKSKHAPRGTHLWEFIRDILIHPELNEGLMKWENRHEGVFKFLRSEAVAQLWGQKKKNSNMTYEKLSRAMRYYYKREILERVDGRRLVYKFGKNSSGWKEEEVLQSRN
# How it was run: as §1
# CRX = CRX (Homo sapiens, UniProt O43186 1-299); settings: protein: recombinant; tags: N-terminal GST; dsDNA, one strand shown
# Chain of CRX (O43186 whole entry): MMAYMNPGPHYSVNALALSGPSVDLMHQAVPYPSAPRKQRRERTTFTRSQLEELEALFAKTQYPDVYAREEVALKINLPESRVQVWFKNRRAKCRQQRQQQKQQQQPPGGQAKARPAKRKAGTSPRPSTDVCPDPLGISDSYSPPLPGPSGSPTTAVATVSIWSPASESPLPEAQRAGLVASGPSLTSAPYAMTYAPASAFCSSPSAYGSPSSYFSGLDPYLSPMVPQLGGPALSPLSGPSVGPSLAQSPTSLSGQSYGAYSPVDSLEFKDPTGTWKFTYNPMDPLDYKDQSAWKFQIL
# How it was run: as §1
# ETV1 = ETV1 (Homo sapiens, UniProt P50549 1-477); settings: protein: recombinant; tags: N-terminal GST; dsDNA, one strand shown
# Chain of ETV1 (P50549 whole entry): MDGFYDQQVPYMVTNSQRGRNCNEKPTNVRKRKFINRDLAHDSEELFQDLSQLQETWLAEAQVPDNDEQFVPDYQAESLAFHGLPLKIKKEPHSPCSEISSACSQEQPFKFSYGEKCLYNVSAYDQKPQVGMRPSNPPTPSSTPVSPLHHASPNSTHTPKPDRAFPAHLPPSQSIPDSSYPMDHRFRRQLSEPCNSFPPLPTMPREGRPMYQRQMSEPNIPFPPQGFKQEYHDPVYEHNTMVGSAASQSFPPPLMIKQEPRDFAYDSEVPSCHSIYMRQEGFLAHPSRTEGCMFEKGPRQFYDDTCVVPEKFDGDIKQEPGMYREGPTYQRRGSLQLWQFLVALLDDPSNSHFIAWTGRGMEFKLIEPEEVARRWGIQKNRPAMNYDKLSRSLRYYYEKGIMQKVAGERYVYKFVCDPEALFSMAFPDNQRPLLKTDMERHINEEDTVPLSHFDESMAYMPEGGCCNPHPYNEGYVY
# How it was run: as §1
# ERF = molecular target: T6, ERF (Homo sapiens, UniProt P50548 1-548); settings: protein: recombinant; tags: N-terminal GST; dsDNA, one strand shown
# T6 sequence: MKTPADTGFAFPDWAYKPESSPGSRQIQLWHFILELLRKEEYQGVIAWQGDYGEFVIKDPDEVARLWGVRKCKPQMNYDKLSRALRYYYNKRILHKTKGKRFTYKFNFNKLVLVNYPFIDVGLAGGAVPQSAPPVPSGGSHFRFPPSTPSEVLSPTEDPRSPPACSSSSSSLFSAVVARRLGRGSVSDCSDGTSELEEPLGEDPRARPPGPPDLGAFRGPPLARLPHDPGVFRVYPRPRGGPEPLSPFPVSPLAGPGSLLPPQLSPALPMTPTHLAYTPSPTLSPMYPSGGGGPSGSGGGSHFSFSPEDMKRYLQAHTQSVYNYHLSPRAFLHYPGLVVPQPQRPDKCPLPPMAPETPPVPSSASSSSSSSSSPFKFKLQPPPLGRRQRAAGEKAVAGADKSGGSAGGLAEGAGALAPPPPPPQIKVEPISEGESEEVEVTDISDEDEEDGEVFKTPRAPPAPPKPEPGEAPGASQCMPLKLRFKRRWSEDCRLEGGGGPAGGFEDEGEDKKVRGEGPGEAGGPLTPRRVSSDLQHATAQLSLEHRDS
# How it was run: as §1
# ETV3L = molecular target: T7, ETV3L (Homo sapiens, UniProt Q6ZN32 1-361); settings: protein: recombinant; tags: N-terminal GST; dsDNA, one strand shown
# T7 sequence: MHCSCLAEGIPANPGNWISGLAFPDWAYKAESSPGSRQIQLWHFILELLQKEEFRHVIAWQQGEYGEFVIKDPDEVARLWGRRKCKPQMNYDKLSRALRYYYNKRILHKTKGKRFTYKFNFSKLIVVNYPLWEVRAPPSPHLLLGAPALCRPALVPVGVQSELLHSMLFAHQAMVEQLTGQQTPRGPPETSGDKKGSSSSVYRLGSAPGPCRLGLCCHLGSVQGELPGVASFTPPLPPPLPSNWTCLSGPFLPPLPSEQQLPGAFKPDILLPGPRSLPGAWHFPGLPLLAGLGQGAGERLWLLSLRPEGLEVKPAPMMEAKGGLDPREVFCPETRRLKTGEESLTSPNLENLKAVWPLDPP
# How it was run: as §1
# ETS2 = molecular target: T8, ETS2 (Homo sapiens, UniProt P15036 1-469); settings: protein: recombinant; tags: N-terminal GST; dsDNA, one strand shown
# T8 sequence: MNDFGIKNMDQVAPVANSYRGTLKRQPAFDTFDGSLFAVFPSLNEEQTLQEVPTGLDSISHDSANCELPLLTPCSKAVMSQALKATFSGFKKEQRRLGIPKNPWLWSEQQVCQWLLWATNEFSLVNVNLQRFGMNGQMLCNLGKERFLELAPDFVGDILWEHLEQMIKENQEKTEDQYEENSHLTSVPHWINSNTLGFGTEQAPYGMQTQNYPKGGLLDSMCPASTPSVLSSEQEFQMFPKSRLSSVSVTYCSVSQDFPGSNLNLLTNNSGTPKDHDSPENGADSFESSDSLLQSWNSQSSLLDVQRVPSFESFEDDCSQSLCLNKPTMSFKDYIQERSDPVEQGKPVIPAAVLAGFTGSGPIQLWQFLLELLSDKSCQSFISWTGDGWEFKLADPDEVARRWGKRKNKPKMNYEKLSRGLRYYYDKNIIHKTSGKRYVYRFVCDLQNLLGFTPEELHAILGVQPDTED
# How it was run: as §1
# SPDEF = molecular target: T9, SPDEF (Homo sapiens, UniProt O95238 1-335); settings: protein: recombinant; tags: N-terminal GST; dsDNA, one strand shown
# T9 sequence: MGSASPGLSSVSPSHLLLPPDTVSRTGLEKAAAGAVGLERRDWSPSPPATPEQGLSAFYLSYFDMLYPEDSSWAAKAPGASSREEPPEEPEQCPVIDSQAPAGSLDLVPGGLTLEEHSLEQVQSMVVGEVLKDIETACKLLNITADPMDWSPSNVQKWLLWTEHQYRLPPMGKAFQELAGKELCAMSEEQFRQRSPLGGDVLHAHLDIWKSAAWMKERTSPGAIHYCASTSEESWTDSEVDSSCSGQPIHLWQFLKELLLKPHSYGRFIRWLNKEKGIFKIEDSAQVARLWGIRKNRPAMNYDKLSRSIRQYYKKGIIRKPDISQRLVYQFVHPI
# How it was run: as §1
# ETV7 = molecular target: T10, ETV7 (Homo sapiens, UniProt Q9Y603 1-341); settings: protein: recombinant; tags: N-terminal GST; dsDNA, one strand shown
# T10 sequence: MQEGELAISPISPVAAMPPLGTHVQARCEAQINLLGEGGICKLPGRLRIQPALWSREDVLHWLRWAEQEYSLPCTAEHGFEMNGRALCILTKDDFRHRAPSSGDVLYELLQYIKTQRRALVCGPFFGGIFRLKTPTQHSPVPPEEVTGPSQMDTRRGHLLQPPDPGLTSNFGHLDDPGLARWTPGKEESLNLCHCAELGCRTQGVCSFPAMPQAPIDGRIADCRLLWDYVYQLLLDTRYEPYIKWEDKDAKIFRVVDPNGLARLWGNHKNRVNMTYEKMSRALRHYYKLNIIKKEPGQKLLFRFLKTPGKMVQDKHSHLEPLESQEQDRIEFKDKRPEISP
# How it was run: as §1
# ELF5 = molecular target: T11, ELF5 (Homo sapiens, UniProt Q9UKW6-2 1-255); settings: protein: recombinant; tags: N-terminal GST; dsDNA, one strand shown
# T11 sequence: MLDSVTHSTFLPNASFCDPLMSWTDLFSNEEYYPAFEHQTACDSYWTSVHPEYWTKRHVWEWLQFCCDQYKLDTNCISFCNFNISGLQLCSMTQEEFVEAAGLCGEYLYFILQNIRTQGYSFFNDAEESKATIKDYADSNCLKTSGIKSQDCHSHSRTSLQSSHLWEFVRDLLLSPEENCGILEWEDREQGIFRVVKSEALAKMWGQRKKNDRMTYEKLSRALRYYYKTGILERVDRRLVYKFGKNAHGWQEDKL
# How it was run: as §1
# ETV3 = molecular target: T12, ETV3 (Homo sapiens, UniProt P41162-2 1-143); settings: protein: recombinant; tags: N-terminal GST; dsDNA, one strand shown
# T12 sequence: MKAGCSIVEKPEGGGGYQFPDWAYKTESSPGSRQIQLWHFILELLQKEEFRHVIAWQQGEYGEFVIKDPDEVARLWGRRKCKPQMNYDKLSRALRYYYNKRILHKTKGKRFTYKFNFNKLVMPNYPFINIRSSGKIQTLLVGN
# How it was run: as §1
# ETV6 = ETV6 (Homo sapiens, UniProt P41212 1-452); settings: protein: recombinant; tags: N-terminal GST; dsDNA, one strand shown
# Chain of ETV6 (P41212 whole entry): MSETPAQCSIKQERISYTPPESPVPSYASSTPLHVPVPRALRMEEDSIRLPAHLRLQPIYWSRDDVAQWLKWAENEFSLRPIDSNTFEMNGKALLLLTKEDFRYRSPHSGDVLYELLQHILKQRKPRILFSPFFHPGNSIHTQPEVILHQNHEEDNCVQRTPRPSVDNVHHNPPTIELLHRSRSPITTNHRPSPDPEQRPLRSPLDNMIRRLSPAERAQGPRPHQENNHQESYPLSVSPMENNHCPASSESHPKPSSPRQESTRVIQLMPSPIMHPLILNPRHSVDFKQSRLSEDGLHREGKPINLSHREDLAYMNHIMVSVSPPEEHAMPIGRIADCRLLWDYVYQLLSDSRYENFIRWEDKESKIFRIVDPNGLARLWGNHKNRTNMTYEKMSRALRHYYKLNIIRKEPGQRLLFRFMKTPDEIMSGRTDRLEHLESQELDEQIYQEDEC
# How it was run: as §1
sequence,measurement,setting,value
CTTCCA,binding signal,FEV,"1.43 fold enrichment (6-mer frequency, TF over GST control)"
same,binding signal,ETV5,"1.46 fold enrichment (6-mer frequency, TF over GST control)"
same,binding signal,HSF1,"2.18 fold enrichment (6-mer frequency, TF over GST control)"
same,binding signal,SPIC,"1.44 fold enrichment (6-mer frequency, TF over GST control)"
same,binding signal,ELF4,"1.33 fold enrichment (6-mer frequency, TF over GST control)"
same,binding signal,ELK4,"1.45 fold enrichment (6-mer frequency, TF over GST control)"
same,binding signal,ETV2,"1.37 fold enrichment (6-mer frequency, TF over GST control)"
same,binding signal,ELF3,"1.49 fold enrichment (6-mer frequency, TF over GST control)"
same,binding signal,CRX,"1.42 fold enrichment (6-mer frequency, TF over GST control)"
same,binding signal,ETV1,"1.48 fold enrichment (6-mer frequency, TF over GST control)"
same,binding signal,ERF,"1.55 fold enrichment (6-mer frequency, TF over GST control)"
same,binding signal,ETV3L,"1.52 fold enrichment (6-mer frequency, TF over GST control)"
same,binding signal,ETS2,"1.45 fold enrichment (6-mer frequency, TF over GST control)"
same,binding signal,SPDEF,"1.45 fold enrichment (6-mer frequency, TF over GST control)"
same,binding signal,ETV7,"1.36 fold enrichment (6-mer frequency, TF over GST control)"
same,binding signal,ELF5,"1.64 fold enrichment (6-mer frequency, TF over GST control)"
same,binding signal,ETV3,"1.41 fold enrichment (6-mer frequency, TF over GST control)"
same,binding signal,ETV6,"1.76 fold enrichment (6-mer frequency, TF over GST control)"
